Assay results reported in ChEMBL document CHEMBL3988442, “University of Dundee, Small-Polar-MMV Screening Library” (2021).
In all, about 48,000 compounds went through this assay and about 13,000 (27%) showed an effect of 50% or more. Some of the results follow.

system: Wolbachia pipientis; test: Anti-Wolbachia Cell-Based Screen; type: functional; parameters: scale not given: in the data most compounds retested in dose-response had high values; details: 5 µM

SMILES	Percent Effect [%]
Cc1cc(N(C)C)nc(N(C)Cc2csc(C)n2)n1	-1.887
Cc1cc(C(=O)NCC2CCS(=O)(=O)C2)ccc1NC(=O)c1ccco1 (centres undefined)	105.8
Cc1cc(C2CCCN(CCc3ccccn3)C2)n[nH]1 (centres undefined)	-3.98
Cc1c(CN2CCCC2(C)C(=O)N2CCOCC2)cnn1C (centres undefined)	169.3
O=C(NC1CCN(c2ncccn2)CC1)c1cc2c([nH]c1=O)CCC2	7.428
O=C(O)c1ccc(C2CCCN(Cc3ccc(-c4cc[nH]n4)o3)C2)cc1 (centres undefined)	112.5
CC(C)OCC(=O)N1CCCN(Cc2ccc(C#N)cc2)CC1	-9.345
COc1ccc(OCCCNC(=O)NCc2csc(C)n2)cc1	-1.518
Cc1ccc(NCc2cncc3c2CCN(C(=O)C2CC=CC2)C3)nn1.Cl	36.84
CCN(CC)c1ccc(CNC(=O)c2cnc(C)cn2)cn1	0.4576
CN(C)CC1CSCCCN1C(=O)c1ccc(-n2cccc2)cc1 (centres undefined)	106.7
NC(=O)[C@H]1CCCN(c2nccc(-c3ccncc3)n2)C1	103.3
CCC(CO)N(Cc1ccsc1)CC1CC1 (centres undefined)	-8.901
Cc1ccc(N2CCO[C@H]3[C@H](OCC(=O)N4CCCC4)CC[C@@H]32)cc1.O=C(O)C(F)(F)F	-12.38
Cc1cccc(CN2CCc3ncnc(Oc4cccnc4)c3CC2)n1	126.9
CC(=O)N1Cc2nc(C(=O)NCCc3cccnc3)oc2C1	-18.72
CC(C)C1CN(S(=O)(=O)c2cccc(C#N)c2)CCS1 (centres undefined)	-18.57
NCCSc1nccc(-c2cnc(C3CC3)nc2-c2ccco2)n1	112.5
CC(O)CN1CCc2[nH]nc(C(c3ccccc3)c3ccccc3)c2C1 (centres undefined)	0.8234
Cc1ccc(NC2CCCN(CCc3ccccc3)C2)nn1 (centres undefined)	81.81
CN1CCN(Cc2ccccc2CNC(=O)c2cc(Cl)ccc2F)CC1	-3.272
Cc1cc(C(=O)O)ccc1NS(=O)(=O)c1c(C)nn(C(C)C)c1C	-9.87
Cc1nc(CNC(=O)NC2CCN(c3ncccc3Cl)C2)no1 (centres undefined)	-5.791

SMILES	Percent Effect [%]
Cc1ccc(S(=O)(=O)Cc2noc([C@@H]3C[C@@H](O)CN3C(C)C)n2)cc1	-1.954
Cc1ccc(-c2noc([C@@H]3Cc4nc[nH]c4CN3)n2)cc1	1.545
Cc1cncc(C2CCCN(C(=O)c3cn(C)nc3C)C2)n1 (centres undefined)	117.2
C=C/C=c1\c(=C/C)oc2c(NCc3ccccc3)ncnc12	107.1
CO[C@@H]1CC[C@H]2[C@H]1OCCN2CCOCc1ccccc1.O=C(O)C(F)(F)F	11.38
COc1cccc(-c2cnc3n2CCC32CCN(S(C)(=O)=O)CC2)c1	-9.63
O=C(c1ccc(-n2cnnc2)cc1)N1CCCC(n2ccnc2)C1 (centres undefined)	107.8
CC(C)COC(C)C(=O)NCc1ccc(N(C)C)cc1 (centres undefined)	-1.344
c1cnc(NCc2noc3c2CN(C2CCOCC2)CC3)nc1	-17.2
COCCN1CC2(CCCN(C(=O)NCCc3cccs3)C2)CCC1=O (centres undefined)	2.041
CCN(CC)CCNc1ncc(-c2cc(C)no2)c(-c2ccoc2C)n1	-6.629
Cc1ccc(CN2CCC(O)(Cn3ccc4ncccc43)CC2)o1.Cl	100
COc1cccc(-c2noc(-c3ccc(NCCCN)nc3)n2)c1OC	-11.46
O=C(CCC(=O)Nc1ccccc1)NCC(=O)c1ccc(F)cc1F	-8.283
CCc1ncc2c(n1)CN(CC(=O)Nc1ccc(Cl)cn1)CC2	-11.22
CS(=O)(=O)N1CCCC(Cc2ccnc3ccncc23)CC1 (centres undefined)	72.88
CCc1n[nH]c(C2CN(C(=O)c3cnc(C)nc3CC)CCO2)n1 (centres undefined)	106.1
CCOCCN(CCOCC)c1nc(C)nc2sccc12	-8.835
CC(C)c1cc(C(=O)N[C@H]2CN(C3CCOCC3)C[C@@H]2C2CC2)no1	-8.943
O=C(c1cccc(F)c1)N(CCCO)S(=O)(=O)c1cccs1	-5.785
Cc1cc(CN(CC(N)=O)CC(C)C)on1	-7.292
CCOC(=O)[C@]12CCCN(Cc3nccs3)C[C@H]1CN(C(C)C)C2.O=C(O)C(F)(F)F.O=C(O)C(F)(F)F	-10.51
Cc1cccc(CN2CCN(Cc3ccccc3)CC(O)C2)n1 (centres undefined)	-8.122

SMILES	Percent Effect [%]
COCCN(C)c1cnn(C)c(=O)c1Br	101.6
Cn1cc(-c2c(C#N)c(N)nc3c2CCc2[nH]ccc2-3)cc1C#N	-2.103
CN1CC(c2ccccc2)C2(CCN(C(=O)c3ccc[nH]3)CC2)C1=O (centres undefined)	-2.349
Cc1cc(S(=O)(=O)N2CCC(S(C)(=O)=O)CC2)ccc1F	-10.45
CC(C)c1nc2n(n1)CC(NCc1nnnn1C1CC1)CC2 (centres undefined)	8.252
COc1ccc(CNC(=O)C2=NN(c3ccc(C)cc3)C(=O)CN2)cc1	-36.41
CC(C)OCCN1CCN(C(=O)c2cccc(-n3cccn3)n2)CC1	-4.895
COC(=O)c1ccc(OCC(=O)N(C)Cc2ccsc2)c(OC)c1	0.9882
CCOc1ccc(C#N)cc1NCC(=O)NC1(C#N)CCCC1	87.98
Cc1cc(C2CCN(C(=O)c3cnn(C)c3)CC2)ccn1	94.31
CSCc1ccc(N2CCC(C(O)Cc3ccccc3)CC2)nc1 (centres undefined)	26.16
CC(NC(=O)CNCCn1cccn1)c1ccc2c(c1)CCCC2 (centres undefined)	2.456
Cc1nc(CN2CCN(C(=O)c3scnc3C)CC2)cs1	142.4
COc1cccc(-c2noc3c2CN(c2nc(C)ncc2C)CC3)c1	-35.21
Cn1nnc2cc(C(=O)N3CCC(Nc4cccnn4)CC3)ccc21	108.7
Cn1ncc(N2CCOC(CCNC(=O)NC(C)(C)C)C2)cc1=O (centres undefined)	101.8
Cc1ccc(C(C)N(C)CCS(=O)(=O)CCC(N)=O)cc1 (centres undefined)	1.361
Cc1nc(N(C)C)nc(N(C)Cc2cnccn2)c1C	49.18
CCN(Cc1ccc(OC)c(F)c1)C(=O)c1ccc(C)[nH]c1=O	-15.23
CC(C)c1noc(CCC(=O)Nc2cc(C(F)(F)F)c[nH]c2=O)n1	-36.07
CCc1nc(C2CCCN2C(=O)c2ncoc2CC)no1 (centres undefined)	6.406
CC(=O)NCC(=O)N1CCc2nc(-c3ccccc3)nc(C)c2CC1	-15.18
CC(C)(C)c1coc([C@@H]2COCCN2Cc2c[nH]cn2)n1	-1.373
